ChEMBL document CHEMBL3988442, “University of Dundee, Small-Polar-MMV Screening Library” (2021)
The campaign covered roughly 53,000 compounds. About 900 (1.7%) showed an effect of 50% or more. The sample holds strong results, similar compounds and a random draw of the others, so the mix is not that of the screen.

System: Mycobacterium tuberculosis
Assay: Cornell - Phenotypic assay to identify agents that inhibit growth of Mycobacterium tuberculosis
Assay type: functional
Parameters: scale not given: direction of the effect not stated beside the values
Settings: 10 mM as filed; unlikely as a test dose

Compound | Percent Effect [%]
CCn1nc(C)cc1C(=O)NCc1cc(N(C)C)nc2ccccc12 | 34.42
CCS(=O)(=O)N1CCC2(CC1)CN(c1cccnc1)C(=O)CO2.O=C(O)C(F)(F)F | -1.862
CC(C)CNC(=O)CNC(=O)c1nc(Cc2c(Cl)cccc2Cl)no1 | 50.66
O=C(N[C@@H]1CCC[C@@H](N2CCCC2)[C@@H]1O)c1cnn2cccnc12 | -2.756
COCCN1C(=O)[C@H]2CC[C@@H]1CN(Cc1nnc(C3CC3)o1)C2 | -7.325
CCc1cnc(CN(C(C)=O)C2CCN(CCc3ccccc3)C2)o1 (configuration not stated) | -5.219
N[C@H]1CC[C@@H](n2cc(C(=O)NC3CCc4ccccc4C3)nn2)CC1 (some centres not stated) | 43.67
CCCc1cncnc1N1CCC(NCc2cc3ccccc3[nH]2)CC1 | 109.8
FC(F)(F)c1cc(C2CCN(c3cnccn3)CC2)n2ccnc2n1 | 47.21
COc1ncc(CN2C[C@@H]3CC[C@@](O)(c4ccc(C)cn4)[C@@H]3C2)cn1.O=C(O)CC(O)(CC(=O)O)C(=O)O | -1.54
CNC(=O)CS(=O)(=O)C1CCN(S(=O)(=O)c2ccccc2Br)CC1 | 7.561
CNc1nc2c(s1)C(c1ccc(Cl)cc1Cl)CC(=O)N2 (configuration not stated) | 15.33
O=c1[nH]cc(N2CCCCC2)c(=O)[nH]1 | 4.601
CC(C)c1nc(N2CCC(N3CCCC(O)C3)CC2)c2cnn(C)c2n1 (configuration not stated) | 28.63
CN(Cc1ccncc1)c1cncc(Br)c1 | -1.215
O=C(NCCOc1ccccc1)NCC(O)c1cccs1 (configuration not stated) | 1.907
CCCN(CC1CC1)C(=O)Nc1ccc(N2CCSCC2)cc1C | 108.2
CNc1nc2c(s1)C(c1c(F)cccc1Cl)CC(=O)N2 (configuration not stated) | 108
Cc1nccn1-c1ccc(C(=O)NCC(F)(F)F)nn1 | 18.88
Cn1cc(CN2CC[C@H](O)[C@@H](n3ccc(=O)[nH]c3=O)CC2)cn1 | -40.44
Cc1ccc(-c2cc(C(=O)NC(C)C(=O)N3CCCCC3)on2)cc1 (configuration not stated) | 17.57
Cc1[nH]ncc1CCCNC(=O)Nc1ccc(F)cc1 | -28.46

Compound | Percent Effect [%]
COc1ccncc1NCc1ccsc1 | -60.05
COc1cc(CN2CCCC2)ccc1OC12CCCN(CC1)C2 (configuration not stated) | 6.74
CC(=O)N1CCC(c2nc(C)cc(-c3ccccc3C(=O)O)n2)CC1 | -42.06
CCOc1ncccc1CNCc1c(C)nn(C)c1N(C)C | -13.13
Cc1noc(C)c1CN1C[C@@H](C(=O)O)[C@H](c2ccccc2)C1 | 23.54
Cc1cnc(C)c(N2CCCC(CO)(Cc3ccccc3C)C2)n1 (configuration not stated) | 5.498
Cc1cc(CN2CCN(Cc3ccc(C#N)cc3F)CC2)no1 | -3.509
Cc1cnc(N2C[C@@H]3CN(C4CCOC4)CCC[C@]3(C(=O)O)C2)nc1.O=C(O)C(F)(F)F (some centres not stated) | 13.6
COc1ccc(C2(NCc3c(C)nc4c(C)cccn34)CCCC2)cc1.O=C(O)CC(O)(CC(=O)O)C(=O)O | 60.04
Cc1cnn(CC2CCCN2Cc2coc(-c3cccc(F)c3)n2)c1 (configuration not stated) | 42.46
Cc1nccn1-c1ccc(=O)n(CCNC(=O)Cc2ccccc2)n1 | 4.846
Cc1ccc(-c2nc(CN3CCn4c(C)nnc4C3)co2)cc1 | -23.96
CCN(Cc1ccncc1)CC1(O)CCN(C(=O)c2cccc(C)n2)C1 (configuration not stated) | -8.223
O=C1C(CS(=O)(=O)Nc2ccc(Br)cc2)=NC(=O)n2cccc21 | 17.38
O=C1CCC(=O)N1c1nn(Cc2ccccc2)cc1Cl | -38.92
Cc1cc(NC(=O)C(C)N2CCN(c3ccccc3F)CC2)no1 (configuration not stated) | 2.813
O=C(c1cnc2ccc(F)cc2c1NCc1ccccn1)N1CCCC1 | 5.685
CCc1c(C)nc(-n2nc(C3CC3)cc2NC(C)=O)[nH]c1=O | 9.536
Cc1cc(C)c(C(=O)N2CCCC(C(=O)CCc3ccccc3)C2)cn1 (configuration not stated) | 16
Cc1cc(N2CCC(CO)(CC3CCCCO3)CC2)nc2ccccc12 (configuration not stated) | -1.855
CCc1ncc2c(n1)CN(Cc1nc(-c3ccco3)oc1C)CC2 | -14.23
CCC(O)Cn1nc(-c2ccc(C(=O)O)cc2)cc1-c1ccc(F)cc1 (configuration not stated) | 43.49

Compound | Percent Effect [%]
CCC(=O)N1CCC(c2nc(N3CCCCC3)ncc2S(C)(=O)=O)CC1 | 49.28
O=C1CN([C@@H]2CC[C@@H](NS(=O)(=O)c3ccccc3)[C@H]2O)CCN1 | 55.41
CCc1cn[nH]c1C1CCN(c2cc(C)c3ccc(OC)cc3n2)CC1 | 2.528
O=C(O)C(F)(F)F.c1cnc(N2C[C@@H]3COC[C@]3(COCC3CCCC3)C2)nc1 | 53.05
CNC(=O)[C@@H]1CN(C(=O)C2CCC2)C[C@H]1c1ccnc(N2CCCC2)n1.Cl | 54.39
COCC(=O)N1CCc2ncc(Cn3cncn3)n2CC1 | 12.01
CCNC(=O)NC(=O)CNC(C)(C)c1ccc2c(c1)OCCO2 | 27.43
CC1Cc2ccccc2N1Cc1occc1C(=O)O (configuration not stated) | -3.286
CN(C)c1nccc(C2CCN(c3ncccn3)CC2)n1 | 38.24
CCc1cc(=O)[nH]c(-n2nc(C3CC3)cc2NC(=O)C2CC2)n1 | 108.9
Fc1cccc(N2CCCC3(CN(Cc4ccco4)CCO3)C2)c1.O=C(O)C(F)(F)F.O=C(O)C(F)(F)F (configuration not stated) | 14.41
Cc1noc(NC(=O)c2ccc(F)cc2)n1 | 2.649
COc1cccc(Nc2nc(N3CCCC3)nc3c2CNCC3)c1.Cl | 17.23
Cc1ncc2c(n1)CN(Cc1nc(-c3cccs3)no1)CC2 | -6.861
COCCNC(=O)c1cccnc1Sc1cc(OC)ccc1OC | -23.48
Fc1cccc(-c2cccc(N3CCC(NC4CCCOC4)CC3)c2)c1 (configuration not stated) | 23.21
O=S(=O)(N1CCCCCC1)N1CCN(Cc2ccc(F)cc2Br)CC1 | 10.21
CC(C)N1CC2(CCCN(c3ccnc4ccccc34)C2)CCC1=O (configuration not stated) | 17.47
CCc1sc(-c2nnc(CNC(C)Cn3cc(C)cn3)o2)cc1C (configuration not stated) | 15.55
Cc1cccc(C(=O)N2C[C@@H](OCc3ccncc3)[C@@H]3OCCC[C@@H]32)n1.O=C(O)C(F)(F)F.O=C(O)C(F)(F)F | 29.52
O=C(Cc1csc(-c2ccoc2)n1)NCCC(=O)N1CCCCC1 | -18.79
c1ccc2sc(CN3CCCC3c3noc(C4CC4)n3)nc2c1 (configuration not stated) | 50.21

Compound | Percent Effect [%]
COc1cccc(N2CCN(Cc3ncc[nH]3)CC2=O)c1 | -18.02
Cc1n[nH]c(C)c1NC(=O)C1CCCN(C(=O)NCC(C)C)C1 (configuration not stated) | -0.6091
CCCN1CCC(c2nc3ccc(-c4ccncc4)cn3n2)CC1.O=C(O)C(F)(F)F.O=C(O)C(F)(F)F | -17.17
c1ccc(N(CCn2cncn2)CC2CC2)cc1 | -28.11
CC(=O)Cn1nc(-c2ccccc2F)ccc1=O | 6.771
O=C(c1cc(-n2cnnn2)ccc1Cl)N1CCCCCC1 | 22.48
COCc1nc(C2CCN(Cc3ncc[nH]3)CC2)no1 | -22.72
CN(Cc1cncnc1)[C@@H]1CN(C(=O)C2CC2)[C@@H]2CCCO[C@H]12.O=C(O)C(F)(F)F | 10.43
O=C(c1cc(-c2ccco2)cs1)N1CCOCC1 | 26.26
c1ccc2oc(CCCN3CCCC3Cn3cncn3)nc2c1 (configuration not stated) | 23.86
CSCC[C@H](NC(C)=O)c1nc(Cc2ccccc2)n[nH]1 | -11.93
CN1C(=O)C2(CCN(C(=O)C3CCOCC3)CC2)c2ccccc21 | 10.41
Nc1cc(-c2nccnc2N2CCCC2)c2cc[nH]c2n1 | -1.136
COc1cccc(NC(=O)c2nc3ccccc3n(C)c2=O)c1 | 19.08
Cc1cc(C(=O)N(CC(F)(F)F)C2CCOCC2)c(C)o1 | 51.1
CCOC(=O)Cn1ccc(NC(=O)Cc2ccccc2F)n1 | 99.82
Cc1cc(F)ccc1N1CCC(N2C[C@@H](C)[C@@](C)(O)C2)CC1 | 57.75
Cc1nc(C)n(CC2CCCCN2Cc2cn3ccccc3n2)n1 (configuration not stated) | -36.82
CCOc1ccc(NC(=O)c2[nH]c(C)cc2C)cc1CO | 102.6
CC(C)CCCNC(=O)Nc1ccc(F)c(C(N)=O)c1 | -8.199
CCCn1nccc1C(=O)Nc1nc(C)c(C)s1 | 63.52
O=C(CC1COCCN1)N1CCC(N2CCc3ccccc3C2)CC1 (configuration not stated) | -14.32

Compound | Percent Effect [%]
CNc1[nH]nc(N)c1NC(=O)c1ccccc1 | 107.3
CC(C)C(NC(=O)c1cnc(N2CCOCC2)nc1)c1cccs1 (configuration not stated) | 69.04
Cc1noc(C)c1CN(Cc1cccs1)C1CCS(=O)(=O)C1 (configuration not stated) | -24.86
Cc1nc(N2CCC(CC(=O)N3CCCC3)CC2)c2cnn(C)c2n1 | 3.468
CC(=O)N1CC(C(=O)NCCc2ncc(C)s2)C1 | 6.986
CCN1CCCC1CNC(=O)Cc1c(C)n[nH]c1-c1ccc(OC)cc1 (configuration not stated) | 17.71
O=C(c1cnccn1)N1CCC(Oc2ncccc2Cl)CC1 | 13.63
CCCc1cc(CNC2CCN(c3cc(C(C)C)nc(C)n3)CC2)on1 | -3.278
CN(C)CCCNCCC(Cc1ccccc1)C1CCOC(C)(C)C1.O=C(O)C(=O)O (configuration not stated) | 18.5
CCC(C)NC(=O)c1snnc1-c1ccc(OC)cc1 (configuration not stated) | 21.58
c1ccc(CNc2ccccc2N2CCCC2)nc1 | 18.15
COCCN1CCN(S(=O)(=O)c2ccccc2)Cc2cccnc21.O=C(O)C(F)(F)F | 12.13
COc1cccc(N2CCC(CNCc3cccc(C#N)c3)C2)c1 (configuration not stated) | 63.04
Cc1ccc(CN2CCN(CC(=O)Nc3ccc4nsnc4c3)CC2)o1 | 54.44
Nc1cc(-c2cccs2)nn(CC(=O)NCC2CCCCC2)c1=O | 91.2
CC(C)CCN1C(=O)C2(NC(=O)c3ccccc3O2)c2ccccc21 (configuration not stated) | 40.69
Cc1c(C(=O)N2CCN(c3ncccn3)CC2)n(C)c2ccc(Cl)cc12 | 45.95
CCC(NC(=O)Nc1ccc(OC)c(C)c1)c1noc(C)n1 (configuration not stated) | -4.83
CN(C)C(=O)c1cnc2n1CCN(Cc1ccsc1)C2.O=C(O)C(F)(F)F | 1.254
